Assay [1] is described as follows: binders of probe aFSTL3 on microarray, primary screen, stem cell growth factor project, biochemical, small-molecule microarray, fluorescence 635/667 (AID 1064).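 Further: measures binding of the biotinylated anti-FSTL3 antibody to printed compounds.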 As to conditions: higher = more signal.
Assay [2] is described as follows: binders from COS7 lysate, DM2A8 probe, primary screen, torsin A project, cell lysate, small-molecule microarray, fluorescence 635/667 (AID 1065). Particulars: higher = more signal, COS7 lysate expressing mutant human TOR1A.
Assay [3] can be described thus: binders of probe aFGF2 on microarray, primary screen, stem cell growth factor project, biochemical, small-molecule microarray, fluorescence 635/667 (AID 1067).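 Further: measures binding of biotinylated aFGF2 protein to printed compounds on slides; z-score merges feature fluorescence and signal-to-noise across triplicate slides.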 As to conditions: higher = more signal.
Assay [4] in a line: binders of probe aFGF10 on microarray, primary screen, stem cell growth factor project, biochemical, small-molecule microarray, fluorescence 635/667 (AID 1071).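 Further: score merges 667 nm spot intensity and signal to noise from triplicate slides.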 As to conditions: higher = more signal.
The target in assay [5] is Neurogenic locus notch homolog protein 2 (Homo sapiens) (UniProt Q04721). Briefly: Notch2 binders on small-molecule microarrays, primary screen, biochemical, small-molecule microarray, 635 nm fluorescence, stem cell growth factors (AID 1073). As to conditions: Notch2 binding, higher = more signal.
Chain of Neurogenic locus notch homolog protein 2 (Homo sapiens) (Q04721 whole entry, looked up, canonical isoform): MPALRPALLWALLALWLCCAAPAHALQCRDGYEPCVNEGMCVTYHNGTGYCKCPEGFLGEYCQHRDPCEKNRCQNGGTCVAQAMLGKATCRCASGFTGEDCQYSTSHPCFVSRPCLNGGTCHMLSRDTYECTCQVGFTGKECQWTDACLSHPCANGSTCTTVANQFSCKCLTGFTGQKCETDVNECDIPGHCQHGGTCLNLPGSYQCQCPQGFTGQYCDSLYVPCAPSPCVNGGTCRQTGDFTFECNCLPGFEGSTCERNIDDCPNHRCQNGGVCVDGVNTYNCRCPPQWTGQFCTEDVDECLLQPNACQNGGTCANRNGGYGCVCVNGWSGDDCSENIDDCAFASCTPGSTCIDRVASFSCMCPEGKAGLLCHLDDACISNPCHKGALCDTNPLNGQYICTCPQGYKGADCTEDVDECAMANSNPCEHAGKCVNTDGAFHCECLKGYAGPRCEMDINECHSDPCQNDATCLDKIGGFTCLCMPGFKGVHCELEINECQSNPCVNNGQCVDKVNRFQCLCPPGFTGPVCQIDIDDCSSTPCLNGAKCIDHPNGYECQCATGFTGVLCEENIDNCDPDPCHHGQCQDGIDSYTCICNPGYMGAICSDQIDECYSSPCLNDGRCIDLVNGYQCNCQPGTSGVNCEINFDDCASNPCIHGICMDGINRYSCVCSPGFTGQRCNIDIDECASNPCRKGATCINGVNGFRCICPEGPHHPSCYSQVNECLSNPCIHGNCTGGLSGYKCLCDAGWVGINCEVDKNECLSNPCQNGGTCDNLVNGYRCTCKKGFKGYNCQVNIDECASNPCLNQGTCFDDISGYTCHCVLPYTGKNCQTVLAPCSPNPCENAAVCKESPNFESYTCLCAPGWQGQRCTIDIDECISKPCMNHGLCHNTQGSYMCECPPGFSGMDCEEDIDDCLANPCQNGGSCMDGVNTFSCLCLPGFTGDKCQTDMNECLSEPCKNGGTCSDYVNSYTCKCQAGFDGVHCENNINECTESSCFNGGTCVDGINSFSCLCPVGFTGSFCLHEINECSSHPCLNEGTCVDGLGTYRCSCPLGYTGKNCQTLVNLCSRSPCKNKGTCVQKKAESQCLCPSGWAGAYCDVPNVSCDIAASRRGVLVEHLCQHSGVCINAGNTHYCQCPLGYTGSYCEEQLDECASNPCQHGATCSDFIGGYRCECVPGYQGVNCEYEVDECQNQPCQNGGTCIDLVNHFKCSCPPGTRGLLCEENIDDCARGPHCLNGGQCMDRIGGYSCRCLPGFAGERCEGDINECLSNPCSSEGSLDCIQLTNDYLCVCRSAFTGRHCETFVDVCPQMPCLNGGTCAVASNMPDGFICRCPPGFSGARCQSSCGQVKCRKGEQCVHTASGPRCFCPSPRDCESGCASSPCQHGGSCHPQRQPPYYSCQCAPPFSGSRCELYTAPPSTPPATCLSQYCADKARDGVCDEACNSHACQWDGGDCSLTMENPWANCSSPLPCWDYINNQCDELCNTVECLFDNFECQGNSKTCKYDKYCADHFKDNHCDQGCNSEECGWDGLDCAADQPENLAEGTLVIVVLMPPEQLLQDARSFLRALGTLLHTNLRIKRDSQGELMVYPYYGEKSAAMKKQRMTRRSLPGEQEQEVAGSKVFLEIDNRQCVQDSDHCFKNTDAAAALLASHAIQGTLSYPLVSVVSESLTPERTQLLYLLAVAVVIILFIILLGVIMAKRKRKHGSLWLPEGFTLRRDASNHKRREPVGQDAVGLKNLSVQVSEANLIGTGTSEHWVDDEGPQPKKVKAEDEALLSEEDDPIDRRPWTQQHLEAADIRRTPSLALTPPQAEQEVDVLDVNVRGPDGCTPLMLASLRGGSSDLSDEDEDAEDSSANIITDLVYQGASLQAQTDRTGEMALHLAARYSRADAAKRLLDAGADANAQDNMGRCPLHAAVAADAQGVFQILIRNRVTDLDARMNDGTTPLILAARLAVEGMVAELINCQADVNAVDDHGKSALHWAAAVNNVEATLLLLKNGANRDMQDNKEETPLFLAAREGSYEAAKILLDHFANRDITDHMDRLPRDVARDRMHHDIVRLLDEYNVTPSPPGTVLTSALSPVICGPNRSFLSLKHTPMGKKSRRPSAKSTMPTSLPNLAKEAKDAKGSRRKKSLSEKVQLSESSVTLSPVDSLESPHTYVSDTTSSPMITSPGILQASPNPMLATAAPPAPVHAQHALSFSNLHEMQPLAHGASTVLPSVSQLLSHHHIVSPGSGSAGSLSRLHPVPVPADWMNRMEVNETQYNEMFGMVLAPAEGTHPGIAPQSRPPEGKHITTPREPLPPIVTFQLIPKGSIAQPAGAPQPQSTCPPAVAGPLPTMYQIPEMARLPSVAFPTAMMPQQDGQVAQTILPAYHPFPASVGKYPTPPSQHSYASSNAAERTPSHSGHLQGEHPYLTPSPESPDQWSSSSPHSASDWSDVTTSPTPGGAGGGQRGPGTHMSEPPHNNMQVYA
For assay [6], the target named is Pro-neuregulin-1, membrane-bound isoform (Homo sapiens) (UniProt Q02297). Briefly: NRG1 binders on small-molecule microarrays, primary screen, psychiatric disease protein project, biochemical, small-molecule microarray, fluorescence 635/667 (AID 1075).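 Further: score combines 667 nm spot fluorescence with signal to noise.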 As to conditions: NRG1 binding, 635 nm fluorescence, higher = more signal.
Chain of Pro-neuregulin-1, membrane-bound isoform (Homo sapiens) (Q02297 whole entry, looked up, the tested form may be a part, canonical isoform): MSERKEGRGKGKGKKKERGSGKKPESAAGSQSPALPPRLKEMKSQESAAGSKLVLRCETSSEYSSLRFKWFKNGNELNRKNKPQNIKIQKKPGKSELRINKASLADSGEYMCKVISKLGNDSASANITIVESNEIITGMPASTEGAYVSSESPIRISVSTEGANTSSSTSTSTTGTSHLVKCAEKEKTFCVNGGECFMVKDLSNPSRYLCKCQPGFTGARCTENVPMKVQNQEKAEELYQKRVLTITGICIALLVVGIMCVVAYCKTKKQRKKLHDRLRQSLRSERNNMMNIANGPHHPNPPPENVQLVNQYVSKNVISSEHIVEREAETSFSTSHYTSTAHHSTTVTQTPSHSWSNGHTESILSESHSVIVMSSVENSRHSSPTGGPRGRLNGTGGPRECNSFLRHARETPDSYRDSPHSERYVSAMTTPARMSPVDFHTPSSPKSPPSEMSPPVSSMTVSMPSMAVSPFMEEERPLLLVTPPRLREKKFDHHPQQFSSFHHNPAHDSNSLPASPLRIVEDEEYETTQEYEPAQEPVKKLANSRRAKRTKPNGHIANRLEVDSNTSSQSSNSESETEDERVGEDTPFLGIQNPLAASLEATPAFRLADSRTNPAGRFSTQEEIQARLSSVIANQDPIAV
Assay [7] deals with Neuregulin-1 EGF-like domain. Nature of the assay: binders of neuregulin-1 EGF-like domain, primary screen, biochemical, small-molecule microarray, 635 nm fluorescence (AID 1081).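 Further: binding of the protein to compounds printed on small-molecule microarray slides.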 As to conditions: small-molecule microarray binding, higher = more signal.
Assay [8] can be described thus: FRG1 promoter luciferase signal modulators, primary screen, FRG1 inhibition for FSHD, cell-based, C2C12 myotubes, firefly/Renilla luciferase, luminescence (AID 1084). As to conditions: higher = more signal, called active from +8 up or from −8 down.
Assay [9] in a line: binders of probe aFST on microarray, primary screen, stem cell growth factor project, biochemical, small-molecule microarray, fluorescence 635/667 (AID 1086).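 Further: score merges 667 nm fluorescence with signal-to-noise of each printed compound spot.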 As to conditions: higher = more signal.
Assay [10] in a line: binders of probe aHhip on microarray, primary screen, stem cell growth factor project, biochemical, small-molecule microarray, fluorescence 635/667 (AID 1087).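 Further: score merges spot fluorescence at 667nm with spot signal to noise ratio.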 As to conditions: higher = more signal.

Active and inactive are the calls of the source.

In the case of `C=C(C(=O)CC[C@@H](OC(=O)c1ccccc1-c1ccccc1C(=O)O)c1ccccc1OCCO)C(C)C`, the composite z-score is -0.248 in [1]; 0.95 in assay [2]; -0.113 in assay [3]; 0.858 in assay [4]; 0.493 in assay [5]; 0.0729 in assay [6]. Further, the composite z-score in assay [7] worked out at 0.838; in [9], 0.111; in assay [10], 0.233. The z-score in assay [8] was 0.16 (inactive).
For `C=CCN1C(=O)[C@]2(O[C@H](CCO)[C@@H]([Si](C)(C)c3ccc(OC)cc3)[C@@H]2C)c2cc(N3C(=O)COc4ccccc43)ccc21`, the composite z-score in assay [1] is 0.174; in assay [2], -0.142; in [3], -0.0597; in [4], 0.606; in [5] it was 0.248; in assay [6], 0.966. Moreover, the composite z-score is 0.698 in [7], -0.0347 in assay [9] and -0.297 in [10]. Also, the z-score in [8] is -0.998 (inactive).
For the molecule `Cc1c(NC(=O)/C(C#N)=C/c2ccccc2Cl)c(=O)n(-c2ccccc2)n1C`, the composite z-score is -0.183 in assay [1]; 0.0711 in assay [2]; -0.009 in [3]; 0.0417 in assay [4]; 0.935 in [5]; 0.888 in assay [6]. Besides, the composite z-score is 1.12 in [7], 1.27 in assay [9] and -0.139 in [10]. Further, the z-score in assay [8] is 0.311 (inactive).
On to `C=C/C=C/[C@@H]1C(=C)CN([C@@H](Cc2ccccc2)C(=O)OC)[C@H]1[C@@H](O)Cc1ccccc1`, for which the composite z-score was -0.252 in assay [1]; 0.814 in assay [2]; -0.109 in assay [3]; 0.34 in [4]; 0.186 in [5]; 0.404 in assay [6]. Moreover, the values for the composite z-score in assay [7], in assay [9] and in [10] were 1, 0.101 and -0.0645, respectively. Besides, the z-score in [8] was -0.661 (inactive).
On to `O=C1c2ccccc2[C@](Cc2ccccc2I)(C(=O)NC2CC2)[C@H](c2ccc(CO)cc2)N1Cc1ccccc1C(F)(F)F`, for which the composite z-score in assay [1] was -0.0446; in assay [2] it was 0.338; in assay [3], -0.0878; in [4], 0.433; in [5], -0.229; in [6], 1.74. The values for the composite z-score in [7], in assay [9] and in assay [10] were 1.26, 0.11 and -0.0726, respectively. Moreover, the z-score in assay [8] was -2.07 (inactive).
Regarding `C=CCC(OC(C)=O)[C@@H]1[C@@H](N(Cc2cccc3ccccc23)C(=O)c2cccc3ccccc23)c2cc(OCCCO)ccc2N1C(=O)c1ccc2ccccc2c1` (stereo not given in full), the composite z-score is -0.232 in assay [1]; -0.124 in [2]; 0.365 in assay [3]; 0.0197 in [4]; -0.833 in assay [5]; -0.247 in assay [6]. The figures for the composite z-score in [7], in assay [9] and in assay [10] were -0.313, 0.268 and -0.132, respectively. Further, in [8], the z-score was -2.36 (inactive).
`NC(=O)[C@H]1[C@@H]2C(=O)O[C@@H](c3ccccc3)[C@@H](c3ccccc3)N2[C@@H](c2ccc(O)cc2)[C@]12C(=O)Nc1ccc(C#CC3=CCCCC3)cc12`: the composite z-score in assay [1] is 0.124; in assay [2] it was 0.813; in assay [3], -0.0979; in assay [4] it was -0.105; in assay [5], -0.734; in assay [6], 1.22. Moreover, the composite z-score in assay [7] was 1.25; in [9], 0.0569; in assay [10] it was -0.406. Besides, the z-score in [8] was 1.23 (inactive).
`O=c1cccc(-c2ccco2)o1`: the composite z-score in [1] is -0.539; in [2], 0.336; in assay [3], -0.132; in [4], 0.694; in [5] it was 0.386; in [6] it was 0.904. Further, the figures for the composite z-score in [7], in assay [9] and in assay [10] were 0.498, 0.0153 and -0.0994, respectively. In addition, the z-score in assay [8] is 0.557 (inactive).
On to `CN1C=C(C(=O)OCCS(C)(=O)=O)C(C(=O)OCCS(C)(=O)=O)=CC(c2ccc(CO)cc2)=CC1c1cccs1` (stereo not given), for which the composite z-score was -0.0269 in [1]; -0.0376 in assay [2]; -0.0448 in assay [3]; 0.236 in assay [4]; -0.0588 in assay [5]; 1.47 in assay [6]. The results for the composite z-score in assay [7], in assay [9] and in assay [10] were 1.03, 0.0216 and 0.0024, respectively. For the same molecule, the z-score in [8] is 2.55 (inactive).
In the case of `CC(=O)NCCCC[C@@H]1NC(=O)[C@@H]2C[C@H](C(=O)NCCCCCCN)[C@H](c3cccc(OCCO)c3)N2C1=O`, the composite z-score in assay [1] is 0.501; in assay [2] it was 0.43; in [3], -0.0336; in [4], 0.281; in assay [5], -0.149; in [6], 1.63. For the same molecule, the figures for the composite z-score in assay [7], in assay [9] and in [10] were 1.08, -0.0064 and -0.0296, respectively. Besides, the z-score in [8] is 2.15 (inactive).
With `CO[C@H]1O[C@H](CO)[C@@H](OC(=O)Nc2ccc(C#N)cc2)[C@@H]2OC(=O)[C@H](Cc3cccc(Br)c3)C/C=C/C[C@@H](Cc3cccc(Br)c3)C(=O)O[C@@H]12`, the composite z-score in assay [1] was -0.381; in assay [2], -0.0617; in [3] it was -0.0181; in assay [4], 0.503; in assay [5], 0.626; in assay [6], 0.514. The composite z-score in assay [7] stood at 0.3; in [9], 0.572; in assay [10], 0.195. Also, the z-score in [8] was -0.362 (inactive).
For `O=C(N1CCOCC1)[C@@]1(CCS(=O)(=O)c2ccccc2)N=C(c2ccc(OCCCO)cc2)O[C@H]1c1ccccc1`, the composite z-score is 0.448 in assay [1]; 1.06 in [2]; 0.0671 in [3]; 0.515 in assay [4]; 1.45 in assay [5]; 2.31 in [6]. The composite z-score in assay [7] was 1.37; in assay [9], 1.37; in [10] it was -0.191. Moreover, the z-score in [8] is 0.419 (inactive).
Take `CC(C)C(=C=CC[C@@H](O)c1cccc(OCCO)c1)C[C@@H](O)COCc1ccccc1`: the composite z-score in assay [1] was -0.0972; in [2], -0.254; in assay [3], -0.0835; in assay [4] it was 0.45; in assay [5], -0.554; in [6], -0.0802. For the same molecule, the composite z-score in [7] was -0.547; in assay [9], 0.182; in [10], -0.188. In [8], the z-score is -2.12 (inactive).
In the case of `CCN(CC)c1ccc(N2CC=CC34O[C@@H]5/C=C\CCC(C)OC(=O)C5[C@H]3C(=O)N(C(C)CO)[C@@H]4C2=O)cc1` (stereo not given in full), the composite z-score in [1] is -0.0462; in assay [2], -0.362; in [3] it was -0.116; in [4], -0.244; in assay [5], -1.06; in [6], 0.168. Further, the composite z-score in assay [7] was -0.527; in assay [9] it was -0.293; in [10], -0.652. Also, in [8], the z-score is 0.355 (inactive).

(Values after PubChem BioAssay.)
